According to PubChem BioAssay (NCI):
About 83,000 compounds went through this panel and 20% of them were active in at least one assay; those are over-represented in the sample as a whole.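 Treatment: one concentration, 48 hours, 96-well format. Scoring: percent growth, with anything below 10 considered active.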 Active and inactive are the calls of the source.

Tests used:
Assay in all cases: NCI-60 one-dose screen, 48 h (100 = growth as untreated, 0 = no growth, -100 = all killed)
Conditions in all cases: 10 µM
K-562 leukemia = tested on: K-562 leukemia
MDA-MB-231 breast = tested on: MDA-MB-231 breast
RXF 393 renal = tested on: RXF 393 renal
SF-268 CNS = tested on: SF-268 CNS
SF-295 CNS = tested on: SF-295 CNS
SF-539 CNS = tested on: SF-539 CNS
UACC-257 melanoma = tested on: UACC-257 melanoma
M14 melanoma = tested on: M14 melanoma
HCT-15 colon = tested on: HCT-15 colon
MALME-3M melanoma = tested on: MALME-3M melanoma

Measured: growth

COc1ccc(-c2nc3sc(C4CC4)nn3c2/C=C2/C(=O)Nc3ccc(OC)cc32)cc1
inactive: K-562 leukemia 74.3% | MDA-MB-231 breast 58.4% | RXF 393 renal 63.9% | SF-268 CNS 75.8% | SF-295 CNS 82.8% | SF-539 CNS 25.1% | UACC-257 melanoma 55.2% | M14 melanoma 63.8% | HCT-15 colon 76.9%

Cc1ccc2oc3nc(C)c(C(=O)NCc4ccccc4)cc3c(=O)c2c1
inactive: K-562 leukemia 18.4% | MDA-MB-231 breast 88.8% | RXF 393 renal 120% | SF-268 CNS 95.3% | SF-295 CNS 41.9% | SF-539 CNS 99.3% | UACC-257 melanoma 69.2% | M14 melanoma 29% | HCT-15 colon 78.8%

O=C(Nc1ccncc1)C(=O)c1cn(S(=O)(=O)c2cccc3ccccc23)c2ccccc12
inactive: K-562 leukemia 18.9% | MDA-MB-231 breast 74.6% | RXF 393 renal 89.7% | SF-268 CNS 107% | SF-295 CNS 52% | SF-539 CNS 92.7% | UACC-257 melanoma 89% | M14 melanoma 82.7% | HCT-15 colon 65.7%

CCCCCCCCCCCCCCCCN(C(C)c1ccccc1)S(=O)(=O)c1ccc(OC)c(N)c1 (stereo not drawn)
inactive: K-562 leukemia 89.9% | MDA-MB-231 breast 122% | RXF 393 renal 131% | SF-268 CNS 108% | SF-295 CNS 116% | SF-539 CNS 116% | UACC-257 melanoma 108% | M14 melanoma 115% | HCT-15 colon 115%

COc1ccc(Cn2c(C(N)=O)cc3c2-c2nc(N)ncc2CCC3)cc1
inactive: K-562 leukemia 107% | MDA-MB-231 breast 88.9% | RXF 393 renal 102% | SF-268 CNS 96.8% | SF-295 CNS 98.3% | SF-539 CNS 95.8% | UACC-257 melanoma 102% | M14 melanoma 96.7% | HCT-15 colon 91.1%

COc1cc(C2CC(c3ccc(Nc4ccnc5cc(Cl)ccc45)cc3)=NN2c2ccc(Cl)cc2)cc(OC)c1OC (stereo not drawn)
active: K-562 leukemia 6.22%
inactive: MDA-MB-231 breast 42.6% | RXF 393 renal 60.4% | SF-268 CNS 48.5% | SF-295 CNS 28.8% | SF-539 CNS 59.3% | UACC-257 melanoma 61.3% | M14 melanoma 38.2% | HCT-15 colon 45.4%

O=C1OCC2=C1C(c1ccc(Cl)c(Cl)c1)c1cc3c(cc1N2CCO)OCCO3 (stereo not drawn)
inactive: K-562 leukemia 17.8% | MDA-MB-231 breast 26.6% | SF-268 CNS 43.1% | UACC-257 melanoma 59.9% | M14 melanoma 12.4% | HCT-15 colon 18.3%
active: RXF 393 renal 8.18% | SF-295 CNS -12.8% | SF-539 CNS 2.76%

CC(=O)/C(=C/c1ccccc1)C(=O)CC(C)C
inactive: K-562 leukemia 41.5% | MDA-MB-231 breast 119% | RXF 393 renal 103% | SF-268 CNS 95.3% | SF-295 CNS 102% | SF-539 CNS 109% | UACC-257 melanoma 89.6% | M14 melanoma 82.9% | HCT-15 colon 76.1%

CC(C)=CCc1ccc(O)c(=O)cc1C(C)C
inactive: K-562 leukemia 11.1% | MDA-MB-231 breast 52.4% | RXF 393 renal 12.7% | SF-268 CNS 13.7% | SF-539 CNS 20% | UACC-257 melanoma 13.6% | HCT-15 colon 38.1%
active: SF-295 CNS 8.22% | M14 melanoma -16.8%

Cc1cc(C)c2c(n1)sc1c(Nc3ccc(Cl)cc3)ncnc12
inactive: K-562 leukemia 46.2% | MDA-MB-231 breast 32.1% | SF-295 CNS 10.6% | UACC-257 melanoma 20.3% | HCT-15 colon 31%
active: RXF 393 renal 1.12% | SF-268 CNS 0.138% | SF-539 CNS -49.5% | M14 melanoma -48.3%

CCc1ccc2c(c1)N(CCO)C1=C(C(=O)OC1)C2c1cc(OC)c(OC)c(OC)c1 (stereo not drawn)
inactive: K-562 leukemia 10.5% | RXF 393 renal 53.4% | SF-268 CNS 21.7% | UACC-257 melanoma 50.5% | M14 melanoma 10.2%
active: MDA-MB-231 breast -28% | SF-295 CNS -28.4% | SF-539 CNS -9.69% | HCT-15 colon 6.93%

O=C(O)C(SC(C(=O)O)c1ccccc1)c1ccccc1 (stereo not drawn)
inactive: K-562 leukemia 98.6% | MDA-MB-231 breast 115% | RXF 393 renal 106% | SF-268 CNS 106% | SF-295 CNS 115% | SF-539 CNS 115% | UACC-257 melanoma 104% | M14 melanoma 109% | HCT-15 colon 99.8%

c1ccc2c(c1)oc1c3c(ccc12)NCCC3
inactive: K-562 leukemia 98.4% | MDA-MB-231 breast 90.2% | RXF 393 renal 107% | SF-268 CNS 96.1% | SF-295 CNS 118% | SF-539 CNS 93.4% | UACC-257 melanoma 95.4% | M14 melanoma 109% | HCT-15 colon 81.1%

CCCCCC(=O)c1ccc(OCCCN2CCN(C(=O)OCC)CC2)cc1
inactive: K-562 leukemia 66.4% | MDA-MB-231 breast 99.5% | RXF 393 renal 102% | SF-268 CNS 108% | SF-295 CNS 81.8% | SF-539 CNS 104% | UACC-257 melanoma 95.6% | M14 melanoma 103% | HCT-15 colon 85.1%

CC(C)(C)NC/C(=C\c1ccccc1)C(=O)c1ccccc1
active: K-562 leukemia 6.24% | MDA-MB-231 breast -23% | RXF 393 renal -66.4% | SF-268 CNS 7.36% | SF-539 CNS -46.2% | UACC-257 melanoma -8.37% | M14 melanoma -30.6% | HCT-15 colon -52.1%
inactive: SF-295 CNS 85.9%

CCN(CC)CCOc1nc2ccccc2c2c1-c1ccc(OC)cc1C2=O
active: K-562 leukemia -17.8% | RXF 393 renal 3.35% | SF-268 CNS -6.65% | SF-295 CNS -7.99% | UACC-257 melanoma -18.8% | M14 melanoma -53.3% | HCT-15 colon 2.9%
inactive: MDA-MB-231 breast 10.7% | SF-539 CNS 29.2%

COc1ccc(/C=C/C(=O)Nc2ccc(-c3nc4ccc(OC)cc4s3)cc2)cc1
inactive: K-562 leukemia 95.7% | MDA-MB-231 breast 111% | RXF 393 renal 112% | SF-268 CNS 116% | SF-295 CNS 106% | SF-539 CNS 102% | UACC-257 melanoma 111% | M14 melanoma 106% | HCT-15 colon 111%

O=C(CCCCC[P+](c1ccccc1)(c1ccccc1)c1ccccc1)NC(COC(=O)C(Cl)Cl)(COC(=O)C(Cl)Cl)COC(=O)C(Cl)Cl
inactive: K-562 leukemia 98.2% | MDA-MB-231 breast 111% | RXF 393 renal 101% | SF-268 CNS 103% | SF-295 CNS 99% | SF-539 CNS 107% | UACC-257 melanoma 97.5% | M14 melanoma 102% | HCT-15 colon 99%

O=C(Nc1ccc(Cl)c(Cl)c1)Nc1c(Oc2ccc(Cl)c(Cl)c2)ccc(Cl)c1S(=O)(=O)O
inactive: MDA-MB-231 breast 39.5% | SF-268 CNS 52.1% | UACC-257 melanoma 61.9% | M14 melanoma 19.3% | HCT-15 colon 39.6%
active: K-562 leukemia 9.98% | RXF 393 renal -14.3% | SF-295 CNS -27.2% | SF-539 CNS 4%

COc1ccc(-c2nc3sc(-c4ccc(OC)cc4)c(-c4ccc(OC)cc4)n3c2/C=C/c2ccc(C(C)C)cc2)cc1
inactive: K-562 leukemia 105% | MDA-MB-231 breast 90.9% | RXF 393 renal 92.4% | SF-268 CNS 106% | SF-295 CNS 96.6% | SF-539 CNS 94.3% | UACC-257 melanoma 95.6% | M14 melanoma 98.4% | HCT-15 colon 92.5%

NC(=O)SCC(=O)Nc1ccc(S(N)(=O)=O)cc1
inactive: K-562 leukemia 108% | MDA-MB-231 breast 106% | RXF 393 renal 99% | SF-268 CNS 106% | SF-295 CNS 107% | SF-539 CNS 100% | UACC-257 melanoma 101% | M14 melanoma 105% | HCT-15 colon 109%

Nc1ccc2cc(S(=O)(=O)O)cc(O)c2c1N=Nc1ccc(F)cc1
inactive: K-562 leukemia 119% | MDA-MB-231 breast 112% | RXF 393 renal 119% | SF-268 CNS 114% | SF-295 CNS 110% | SF-539 CNS 95.9% | UACC-257 melanoma 106% | M14 melanoma 100% | HCT-15 colon 105%

CCCCCCCCCCCC[n+]1ccc(C(N)=O)cc1
inactive: MDA-MB-231 breast 28.4% | SF-268 CNS 22.1% | SF-295 CNS 33.6% | UACC-257 melanoma 29.6% | M14 melanoma 10.8% | HCT-15 colon 87.3%
active: K-562 leukemia 7.8% | RXF 393 renal -23.4% | SF-539 CNS 8.16%

COc1ccc(-c2ccc3cc(C(=O)Nc4ccc(O)c(C(=O)/C=C/c5cc(OC)c(OC)c(OC)c5)c4)ccc3c2)cc1
inactive: K-562 leukemia 59% | MDA-MB-231 breast 85.6% | RXF 393 renal 93% | SF-268 CNS 105% | SF-295 CNS 101% | SF-539 CNS 103% | UACC-257 melanoma 97.9% | M14 melanoma 89.1% | HCT-15 colon 80.4%

Cc1ncc(-c2ccoc2)c(NC2CCCCCC2)n1
inactive: K-562 leukemia 106% | MDA-MB-231 breast 108% | RXF 393 renal 113% | SF-268 CNS 98.9% | SF-295 CNS 102% | SF-539 CNS 110% | UACC-257 melanoma 96.4% | M14 melanoma 101% | HCT-15 colon 103%

O=C1OCC2=C1C(c1cccc(Cl)c1)c1cc3c(cc1N2CCO)OCCO3 (stereo not drawn)
inactive: K-562 leukemia 17.5% | RXF 393 renal 33.9% | SF-268 CNS 23.1% | UACC-257 melanoma 44.6% | M14 melanoma 12.9%
active: MDA-MB-231 breast -3.22% | SF-295 CNS -16.5% | SF-539 CNS -3.57% | HCT-15 colon 8.81%

COc1ccc2c(c1)C(=O)c1c-2c(OCCN(C)C)nc2cc(OC)c(OC)cc12
inactive: K-562 leukemia 62% | MDA-MB-231 breast 72.3% | RXF 393 renal 70.4% | SF-268 CNS 41% | SF-295 CNS 21.5% | SF-539 CNS 71.9% | UACC-257 melanoma 103% | M14 melanoma 88.8% | HCT-15 colon 76.8%

COc1ccc(/C(=C2\O[C@@H]([C@H]3COC(C)(C)O3)[C@H]3OC(C)(C)O[C@@H]23)c2cc(OC)c(OC)c(OC)c2)cc1O
active: SF-539 CNS 9.85% | M14 melanoma 7.95%
inactive: K-562 leukemia 24.3% | MDA-MB-231 breast 43.9% | RXF 393 renal 81.9% | SF-268 CNS 36.3% | SF-295 CNS 85.2% | UACC-257 melanoma 107% | HCT-15 colon 26.9%

CCn1cc(C(=O)O)c(=O)c2cnc(N3CCCC3)nc21
inactive: MALME-3M melanoma 92.8% | MDA-MB-231 breast 106% | SF-268 CNS 116% | SF-295 CNS 94.7% | SF-539 CNS 100% | UACC-257 melanoma 97.2% | M14 melanoma 96.9% | HCT-15 colon 111%

CCOC(=O)CNC(=O)CCCCSc1ncnc2nc[nH]c12
inactive: K-562 leukemia 85.7% | MDA-MB-231 breast 108% | SF-268 CNS 113% | SF-295 CNS 127% | SF-539 CNS 91.2% | UACC-257 melanoma 81.2% | M14 melanoma 100% | HCT-15 colon 101%
